Results reported in PubChem BioAssay (NCI).
This is part of a sample that, as a whole, favours compounds with a hit. Of some 83,000 tested, about 20% had one in any assay.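 Assay: single dose, 48 h. Readout: percent growth (0 = no net growth; negative = cell death). Active: <10.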 Activity calls are given as the source filed them.

What was measured:
Experiment in all cases: NCI-60 one-dose screen, 48 h (100 = growth as untreated, 0 = no growth, -100 = all killed)
Details in all cases: 10 µM
[1] = system: NCI-H23 lung
[2] = system: NCI-H226 lung
[3] = system: HOP-62 NSCLC
[4] = system: NCI-H460 lung
[5] = system: NCI-H522 lung
[6] = system: A549/ATCC NSCLC
[7] = system: 786-0 renal
[8] = system: COLO 205 colon
[9] = system: DU-145 prostate
[10] = system: MALME-3M melanoma
[11] = system: MDA-MB-231 breast
[12] = system: RXF 393 renal
[13] = system: SF-268 CNS
[14] = system: SF-295 CNS
[15] = system: SF-539 CNS
[16] = system: UACC-257 melanoma
[17] = system: M14 melanoma
[18] = system: K-562 leukemia
[19] = system: HOP-92 NSCLC
[20] = system: NCI-H322M lung

Measured: growth

Cc1cc(=O)[nH]c(NN=C2CCCC2)n1
inactive: [1] 122% | [2] 101% | [3] 105% | [4] 116% | [5] 103% | [6] 123% | [7] 102% | [8] 118% | [9] 112% | [10] 108% | [11] 102% | [12] 121% | [13] 112% | [14] 108% | [15] 107% | [16] 125% | [17] 112%

Cc1cc2nc(CC(=O)c3ccccc3)c(=O)[nH]c2cc1C
inactive: [1] 84% | [2] 87% | [3] 96.2% | [4] 97.9% | [5] 81.2% | [6] 105% | [7] 98.3% | [8] 114% | [9] 112% | [18] 90.1% | [10] 101% | [12] 101% | [13] 108% | [14] 89.8% | [15] 95.6% | [16] 106% | [17] 87.2%

CC12CC3CC1C(C(=O)O2)C3C(=O)O (stereo unspecified)
inactive: [1] 96.8% | [2] 105% | [3] 98.9% | [4] 108% | [5] 96% | [6] 96.3% | [7] 108% | [8] 102% | [9] 106% | [18] 95.6% | [10] 94.2% | [11] 109% | [12] 109% | [13] 99.2% | [14] 101% | [15] 97.4% | [16] 92.1% | [17] 117%

Nc1ncnc2c1nc(N)n2C1OC(CO)C(O)C1O (stereo unspecified)
inactive: [18] 19.3%
active: [1] -22.9% | [2] -75.4% | [3] -52.9% | [4] -60.3% | [5] -63.3% | [6] -25.8% | [7] -85.6% | [8] -86.8% | [9] -21.8% | [11] -16.9% | [12] -59.6% | [13] -57.8% | [14] -70.2% | [15] -94.4% | [16] -56.6% | [17] -85.6%

C/C(=N\NC(=O)c1ccccc1N)c1ccccc1O
active: [8] 9.89%
inactive: [1] 38.7% | [2] 52.8% | [3] 43.3% | [4] 23.5% | [19] 18.2% | [6] 28.2% | [7] 60.6% | [9] 45.6% | [18] 34% | [10] 50% | [11] 44.7% | [12] 74.9% | [13] 39.3% | [14] 12.8% | [15] 32.5% | [17] 38.9%

COc1ccccc1NC(=O)c1cc2cc(Br)ccc2cc1O
active: [1] 4.53% | [2] 8.51% | [3] 6.34% | [4] 2.06% | [5] -24.5% | [6] 3.54% | [18] 7.54% | [10] -1.45% | [11] 3.51% | [15] 0.0916% | [16] -21%
inactive: [7] 14.1% | [8] 50.8% | [9] 27% | [12] 39% | [13] 17.8% | [14] 11.3% | [17] 19.6%

Cc1nc2ccccc2c2nnc(SCC(=O)N(Cc3ccccc3)c3ccccc3)n12
inactive: [1] 89.1% | [2] 94% | [3] 95.7% | [4] 107% | [19] 82.5% | [5] 70.9% | [7] 103% | [8] 101% | [18] 85.9% | [11] 92.1% | [13] 94.6% | [14] 88.2% | [15] 99.2% | [16] 92.8% | [17] 119%

CC(=O)C1CCCCC1
inactive: [1] 103% | [2] 89.9% | [3] 96% | [4] 102% | [19] 77.5% | [6] 97.2% | [7] 98.8% | [8] 101% | [9] 111% | [10] 107% | [11] 102% | [12] 99.1% | [13] 107% | [14] 92.4% | [15] 111% | [17] 106%

Cn1cnc2nc(Cl)nc(Cl)c21
inactive: [1] 40.6% | [20] 34.1% | [19] 31.3% | [6] 17.2% | [18] 25.5% | [10] 55.6% | [11] 20.9% | [12] 30.6% | [13] 22.1% | [14] 16.3% | [16] 60%
active: [3] 8.69% | [4] -9.25% | [7] 4.6% | [8] -29.3% | [9] -24% | [15] 2.85% | [17] -15.6%

O=c1[nH][nH]c(=O)c2cc([N+](=O)[O-])ccc12
inactive: [1] 101% | [20] 123% | [3] 102% | [4] 111% | [19] 107% | [5] 90.6% | [6] 108% | [7] 106% | [8] 99.6% | [9] 126% | [18] 98.9% | [11] 106% | [12] 109% | [13] 111% | [14] 117% | [15] 108% | [16] 110% | [17] 99.9%

COc1cc2nn(-c3ccccc3N)nc2cc1OC
inactive: [1] 94.3% | [20] 97.1% | [3] 103% | [4] 102% | [19] 85.8% | [5] 100% | [6] 95.1% | [7] 95.7% | [8] 119% | [9] 107% | [18] 99.3% | [10] 103% | [11] 116% | [12] 87% | [13] 100% | [14] 105% | [15] 96.5% | [16] 107% | [17] 107%

O=c1[nH]nc(SC2CCCCC2)c(=O)[nH]1
inactive: [1] 91.3% | [20] 96.8% | [3] 93.7% | [4] 104% | [19] 82% | [5] 80.5% | [6] 91.4% | [9] 114% | [18] 84.3% | [10] 95.7% | [11] 102% | [12] 129% | [13] 98.8% | [14] 118% | [15] 99% | [16] 91.2%

CCCCCCCCCCC1CO1 (stereo unspecified)
inactive: [1] 106% | [20] 109% | [3] 95.1% | [4] 105% | [19] 89.7% | [5] 102% | [6] 99.5% | [7] 101% | [8] 105% | [9] 108% | [18] 102% | [10] 103% | [11] 111% | [12] 103% | [13] 106% | [15] 105% | [16] 96.4% | [17] 108%

O=C(O)CNC(=O)c1ccccc1
inactive: [1] 107% | [20] 104%

CC(=O)OCC(=O)[C@@]1(O)CC[C@H]2[C@@H]3CC[C@@H]4C[C@H](O)CC[C@]4(C)[C@H]3C(=O)C[C@@]21C
inactive: [1] 103% | [20] 131% | [4] 108% | [5] 90.4% | [6] 101% | [7] 105% | [8] 105% | [9] 120% | [18] 101% | [10] 143% | [11] 103% | [12] 94.8% | [13] 102% | [14] 104% | [15] 100% | [16] 101% | [17] 110%

CN(C)c1ccc(S(=O)(=O)O)cc1
inactive: [2] 96.6% | [20] 116% | [3] 91.1% | [4] 109% | [19] 85.8% | [5] 101% | [6] 105% | [7] 110% | [8] 102% | [9] 110% | [18] 104% | [10] 103% | [11] 105% | [12] 103% | [13] 91.9% | [14] 107% | [15] 91.2% | [16] 107%

O=C(O)CCCC(=O)O
inactive: [1] 95.3% | [20] 98.9% | [3] 97.7% | [4] 101% | [5] 99.7% | [6] 97.9% | [7] 106% | [8] 97.1% | [9] 99.8% | [18] 120% | [10] 83.8% | [11] 106% | [12] 99.5% | [13] 94.1% | [14] 110% | [15] 104% | [16] 87.9% | [17] 106%

CC1CC(O)C2C3(C)CCCC2(COC3=O)C12CCC1(CCOC1=O)O2 (stereo unspecified)
inactive: [1] 109% | [3] 111% | [4] 95.4% | [19] 81.8% | [5] 107% | [6] 110% | [7] 99.1% | [8] 118% | [9] 105% | [18] 127% | [10] 116% | [11] 126% | [12] 114% | [13] 107% | [14] 131% | [15] 101% | [16] 114% | [17] 96.8%

C/C(=N/NC(N)=O)c1ccco1
inactive: [1] 97.1% | [20] 107% | [3] 85.7% | [4] 107% | [19] 89.8% | [5] 90.5% | [6] 83.7% | [7] 99.9% | [8] 105% | [9] 110% | [18] 88.3% | [10] 93.4% | [11] 118% | [12] 108% | [13] 104% | [14] 104% | [15] 101% | [16] 83% | [17] 91.8%

CCn1c(=O)n(C)c2c(=O)n(C)c(=O)n(C)c21
inactive: [1] 98.9% | [20] 105% | [3] 97.2% | [4] 112% | [19] 102% | [5] 96.1% | [6] 101% | [7] 109% | [8] 101% | [18] 107% | [11] 110% | [12] 109% | [15] 106% | [16] 99% | [17] 101%
